Reference: ChEMBL document CHEMBL3988442, “University of Dundee, Small-Polar-MMV Screening Library” (2021)
For some of these results: Results with a measured potency or affinity are listed apart.

Columns and labels:
Parameters in all cases: scale not given: direction of the effect not stated beside the values
[1] = target: Protein translocase subunit SecA (Escherichia coli (strain K12)) (UniProt P10408); experiment: Assay to Identify E. coli SecA ATPase Inhibitors; assay type: functional; conditions: 30 µM
[2] = target: T1, Ubiquitin-activating enzyme e1, putative (Leishmania donovani (strain BPK282A1)) (UniProt E9BSI1); experiment: Leishmania donovani Ubiquitin Activating Enzyme (LdE1); assay type: functional; conditions: 30 µM
T1 sequence (whole entry): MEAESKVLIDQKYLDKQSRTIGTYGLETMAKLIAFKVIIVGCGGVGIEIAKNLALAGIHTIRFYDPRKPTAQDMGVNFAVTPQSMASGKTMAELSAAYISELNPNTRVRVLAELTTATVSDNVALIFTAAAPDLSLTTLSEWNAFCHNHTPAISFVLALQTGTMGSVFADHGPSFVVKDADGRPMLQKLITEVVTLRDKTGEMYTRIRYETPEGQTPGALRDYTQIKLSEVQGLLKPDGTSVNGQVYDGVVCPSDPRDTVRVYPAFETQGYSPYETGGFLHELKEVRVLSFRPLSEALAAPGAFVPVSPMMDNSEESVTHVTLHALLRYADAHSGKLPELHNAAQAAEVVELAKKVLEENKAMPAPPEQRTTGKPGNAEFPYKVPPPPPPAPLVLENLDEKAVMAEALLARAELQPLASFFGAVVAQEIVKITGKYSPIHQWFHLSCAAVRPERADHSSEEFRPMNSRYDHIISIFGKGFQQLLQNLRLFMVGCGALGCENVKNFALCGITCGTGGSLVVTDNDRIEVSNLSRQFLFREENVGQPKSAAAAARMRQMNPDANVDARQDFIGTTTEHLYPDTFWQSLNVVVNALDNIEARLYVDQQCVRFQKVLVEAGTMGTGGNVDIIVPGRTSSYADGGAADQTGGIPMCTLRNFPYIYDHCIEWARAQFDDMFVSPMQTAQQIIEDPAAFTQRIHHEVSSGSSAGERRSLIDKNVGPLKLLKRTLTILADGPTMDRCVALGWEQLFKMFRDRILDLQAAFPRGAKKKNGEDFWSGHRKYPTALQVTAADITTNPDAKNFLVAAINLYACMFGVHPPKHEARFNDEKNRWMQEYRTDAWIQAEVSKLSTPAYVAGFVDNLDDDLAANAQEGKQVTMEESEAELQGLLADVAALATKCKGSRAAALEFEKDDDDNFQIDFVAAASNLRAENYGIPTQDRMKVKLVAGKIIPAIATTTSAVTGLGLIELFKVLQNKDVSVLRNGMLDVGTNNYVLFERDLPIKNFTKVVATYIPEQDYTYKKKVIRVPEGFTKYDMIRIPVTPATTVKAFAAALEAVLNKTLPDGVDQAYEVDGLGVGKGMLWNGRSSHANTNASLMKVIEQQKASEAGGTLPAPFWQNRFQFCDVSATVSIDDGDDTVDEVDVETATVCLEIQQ

[3] = target: AMP-activated protein kinase, AMPK (Homo sapiens) (UniProt P54646+O43741+P54619+Q9UGJ0+Q9Y478+Q13131+Q9UGI9); experiment: AMP-dependent Kinase enzyme assay. An in vitro enzyme assay that detects ADP turnover that is directly proportional to AMPK activity. This uses naive AMPK that is activated during the assay with MK-8722; assay type: functional; conditions: 30 µM
[4] = target: Sialic acid-binding Ig-like lectin 9 (Homo sapiens) (UniProt Q9Y336); experiment: Hs-Siglec9 ALPHAscreen SOP 20170721; conditions: 10 µM
Trypanosoma cruzi = experiment: Trypanosoma cruzi phosphomannomutase and mannose-1-phosphate guanylyltransferase assay; assay type: functional; conditions: 10 µM
[5] = target: T2, Arginase-2, mitochondrial (Homo sapiens) (UniProt P78540); experiment: in vitro enzyme assay to detect the production of urea directly proportional to the activity of Arginase II; assay type: functional; conditions: 33.3 µM; also: in the data most compounds retested in dose-response had high values
T2 sequence (whole entry): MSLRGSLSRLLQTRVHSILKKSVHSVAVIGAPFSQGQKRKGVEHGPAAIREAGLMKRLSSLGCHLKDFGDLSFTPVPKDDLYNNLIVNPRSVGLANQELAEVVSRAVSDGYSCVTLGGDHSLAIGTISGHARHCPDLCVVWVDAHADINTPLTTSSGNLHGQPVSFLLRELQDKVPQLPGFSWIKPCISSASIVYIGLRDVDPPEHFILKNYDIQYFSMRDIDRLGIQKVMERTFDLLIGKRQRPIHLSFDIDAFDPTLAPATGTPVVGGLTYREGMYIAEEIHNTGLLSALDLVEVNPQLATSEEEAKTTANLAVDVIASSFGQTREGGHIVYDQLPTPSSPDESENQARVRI

[6] = target: T3, Proteasome subunit beta (Trypanosoma cruzi) (UniProt O96673); experiment: Trypanosoma cruzi proteasome chymotrypsin-like activity (TcProtChymo) assay.; also: in the data most compounds retested in dose-response had high values; assay type: functional; conditions: 9.37 µM
T3 sequence (whole entry): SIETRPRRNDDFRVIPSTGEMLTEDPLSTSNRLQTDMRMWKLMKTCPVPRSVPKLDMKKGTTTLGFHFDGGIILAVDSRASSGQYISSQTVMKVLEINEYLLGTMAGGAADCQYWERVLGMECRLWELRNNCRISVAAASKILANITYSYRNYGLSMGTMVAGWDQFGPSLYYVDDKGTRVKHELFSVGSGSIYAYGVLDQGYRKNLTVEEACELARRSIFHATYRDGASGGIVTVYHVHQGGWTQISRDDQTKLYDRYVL

Homo sapiens = species: Homo sapiens; experiment: To identify inhibition of the IFN signalling (Jak-Stat) pathway via expression of an eGFP reporter gene under the control of an IFN-stimulated response element (ISRE) containing MxA promoter.; assay type: functional; conditions: 30 µM
[7] = target: T4, Tyrosyl-tRNA synthetase, putative (Trypanosoma cruzi (strain CL Brener)) (UniProt Q4DSP6); experiment: Trypanosoma cruzi tyrosyl tRNA synthetase (TcYRS) _High Tyrosine SOP; assay type: functional; conditions: 30 µM; also: in the data most compounds retested in dose-response had high values
T4 sequence (whole entry): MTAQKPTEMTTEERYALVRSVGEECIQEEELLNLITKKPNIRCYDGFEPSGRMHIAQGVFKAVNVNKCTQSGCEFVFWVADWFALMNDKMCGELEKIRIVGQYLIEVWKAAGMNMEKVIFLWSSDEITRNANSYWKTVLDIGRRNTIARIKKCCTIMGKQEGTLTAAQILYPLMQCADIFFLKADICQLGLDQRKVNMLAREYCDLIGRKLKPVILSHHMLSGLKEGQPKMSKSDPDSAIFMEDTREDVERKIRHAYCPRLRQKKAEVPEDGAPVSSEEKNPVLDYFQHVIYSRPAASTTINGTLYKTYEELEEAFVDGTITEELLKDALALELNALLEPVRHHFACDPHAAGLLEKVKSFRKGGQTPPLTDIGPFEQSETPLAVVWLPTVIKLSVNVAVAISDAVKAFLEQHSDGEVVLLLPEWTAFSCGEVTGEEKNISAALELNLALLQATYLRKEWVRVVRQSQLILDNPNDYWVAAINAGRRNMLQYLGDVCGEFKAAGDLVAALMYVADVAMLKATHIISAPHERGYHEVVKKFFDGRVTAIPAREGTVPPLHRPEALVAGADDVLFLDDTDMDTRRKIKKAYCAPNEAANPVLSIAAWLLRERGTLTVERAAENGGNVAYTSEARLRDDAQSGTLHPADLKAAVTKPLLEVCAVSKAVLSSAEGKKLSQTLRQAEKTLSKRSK

[8] = target: T4, Tyrosyl-tRNA synthetase, putative (Trypanosoma cruzi (strain CL Brener)); experiment: Trypanosoma cruzi tyrosyl tRNA synthetase (TcYRS) SOP; assay type: functional; conditions: 30 µM
[9] = target: Chromo domain-containing protein 1 (Saccharomyces cerevisiae (strain ATCC 204508 / S288c) (Baker's yeast)) (UniProt P32657); experiment: ScCHD-1 Enzyme Inhibition Assay; assay type: functional; conditions: 30 µM; also: in the data most compounds retested in dose-response had high values
Sequence of Chromo domain-containing protein 1 (Saccharomyces cerevisiae (strain ATCC 204508 / S288c) (Baker's yeast)) (P32657 whole entry, the tested form may be a part): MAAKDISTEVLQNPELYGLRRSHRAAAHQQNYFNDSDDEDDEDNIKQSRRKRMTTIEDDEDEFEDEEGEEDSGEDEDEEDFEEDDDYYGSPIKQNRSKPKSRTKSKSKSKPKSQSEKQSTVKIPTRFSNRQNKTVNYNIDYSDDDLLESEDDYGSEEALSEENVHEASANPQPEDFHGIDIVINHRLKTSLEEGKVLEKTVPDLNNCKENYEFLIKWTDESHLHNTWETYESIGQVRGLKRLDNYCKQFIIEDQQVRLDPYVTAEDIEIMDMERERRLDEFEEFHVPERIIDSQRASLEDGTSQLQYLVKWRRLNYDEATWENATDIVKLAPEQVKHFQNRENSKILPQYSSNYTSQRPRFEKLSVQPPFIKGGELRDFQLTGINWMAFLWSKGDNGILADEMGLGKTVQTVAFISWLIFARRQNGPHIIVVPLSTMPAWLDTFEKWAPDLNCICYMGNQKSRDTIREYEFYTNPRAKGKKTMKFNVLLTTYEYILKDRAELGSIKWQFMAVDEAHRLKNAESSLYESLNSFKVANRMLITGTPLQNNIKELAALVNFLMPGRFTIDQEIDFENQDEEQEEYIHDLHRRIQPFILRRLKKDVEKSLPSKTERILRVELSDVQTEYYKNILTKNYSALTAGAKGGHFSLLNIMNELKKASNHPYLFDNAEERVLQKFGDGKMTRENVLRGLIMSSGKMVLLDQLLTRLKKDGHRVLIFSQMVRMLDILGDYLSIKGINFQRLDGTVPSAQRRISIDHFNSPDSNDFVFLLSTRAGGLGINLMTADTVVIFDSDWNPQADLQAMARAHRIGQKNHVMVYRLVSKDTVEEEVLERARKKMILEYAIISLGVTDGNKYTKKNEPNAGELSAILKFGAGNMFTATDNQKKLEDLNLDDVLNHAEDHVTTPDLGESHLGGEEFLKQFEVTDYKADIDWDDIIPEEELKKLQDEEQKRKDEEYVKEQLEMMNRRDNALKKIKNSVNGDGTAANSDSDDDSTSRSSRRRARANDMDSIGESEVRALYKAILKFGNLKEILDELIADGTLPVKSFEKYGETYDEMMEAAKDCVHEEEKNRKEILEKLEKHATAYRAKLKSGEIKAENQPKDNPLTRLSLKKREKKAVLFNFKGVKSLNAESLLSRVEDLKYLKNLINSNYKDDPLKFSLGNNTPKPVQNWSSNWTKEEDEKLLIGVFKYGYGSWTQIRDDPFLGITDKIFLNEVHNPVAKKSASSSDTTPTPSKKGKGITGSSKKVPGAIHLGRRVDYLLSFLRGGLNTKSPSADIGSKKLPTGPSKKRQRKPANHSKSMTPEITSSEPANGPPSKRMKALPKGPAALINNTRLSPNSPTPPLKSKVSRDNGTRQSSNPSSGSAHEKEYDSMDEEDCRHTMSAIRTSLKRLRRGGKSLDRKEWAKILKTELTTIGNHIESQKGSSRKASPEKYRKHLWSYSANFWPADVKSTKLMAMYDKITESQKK

Sequence of Sialic acid-binding Ig-like lectin 9 (Homo sapiens) (Q9Y336 whole entry): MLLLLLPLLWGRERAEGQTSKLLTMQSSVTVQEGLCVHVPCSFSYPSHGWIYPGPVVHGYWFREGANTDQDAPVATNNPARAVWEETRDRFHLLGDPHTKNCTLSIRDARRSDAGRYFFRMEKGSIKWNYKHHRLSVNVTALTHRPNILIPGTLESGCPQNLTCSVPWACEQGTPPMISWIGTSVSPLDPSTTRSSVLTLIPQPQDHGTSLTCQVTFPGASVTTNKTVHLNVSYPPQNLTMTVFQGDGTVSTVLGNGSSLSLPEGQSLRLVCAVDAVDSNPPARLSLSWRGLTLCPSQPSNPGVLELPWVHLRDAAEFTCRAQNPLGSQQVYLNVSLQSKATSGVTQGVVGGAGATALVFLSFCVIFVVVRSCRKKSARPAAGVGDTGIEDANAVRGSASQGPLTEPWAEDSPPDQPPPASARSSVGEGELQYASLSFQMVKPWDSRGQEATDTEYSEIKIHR
Sequence of Protein translocase subunit SecA (Escherichia coli (strain K12)) (P10408 whole entry): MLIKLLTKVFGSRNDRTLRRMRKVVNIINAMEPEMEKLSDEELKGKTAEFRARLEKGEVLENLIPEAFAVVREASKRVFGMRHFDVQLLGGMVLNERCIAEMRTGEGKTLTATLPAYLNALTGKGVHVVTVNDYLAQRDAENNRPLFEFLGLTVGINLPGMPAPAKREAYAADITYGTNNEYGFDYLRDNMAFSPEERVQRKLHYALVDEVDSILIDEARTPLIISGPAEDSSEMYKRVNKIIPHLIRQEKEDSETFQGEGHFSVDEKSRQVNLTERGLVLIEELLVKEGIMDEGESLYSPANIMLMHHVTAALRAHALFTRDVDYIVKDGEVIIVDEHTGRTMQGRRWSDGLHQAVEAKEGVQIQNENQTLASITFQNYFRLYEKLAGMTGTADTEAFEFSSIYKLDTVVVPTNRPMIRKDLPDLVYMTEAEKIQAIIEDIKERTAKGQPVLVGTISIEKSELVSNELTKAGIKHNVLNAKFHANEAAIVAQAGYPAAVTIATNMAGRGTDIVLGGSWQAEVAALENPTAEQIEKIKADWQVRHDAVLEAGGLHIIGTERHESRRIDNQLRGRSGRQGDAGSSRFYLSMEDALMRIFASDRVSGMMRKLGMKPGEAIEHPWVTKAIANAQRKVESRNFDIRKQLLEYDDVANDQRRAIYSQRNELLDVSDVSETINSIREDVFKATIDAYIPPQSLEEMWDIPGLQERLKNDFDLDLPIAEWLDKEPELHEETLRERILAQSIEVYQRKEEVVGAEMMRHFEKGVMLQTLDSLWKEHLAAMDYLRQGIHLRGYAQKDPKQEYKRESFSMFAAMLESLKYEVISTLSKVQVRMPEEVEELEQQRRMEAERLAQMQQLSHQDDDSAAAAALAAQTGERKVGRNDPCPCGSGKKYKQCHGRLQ

Row | SMILES | Percent Effect [1] [%] | Percent Effect [2] [%] | Percent Effect [3] [%] | Percent Effect [4] [%] | Percent Effect (Trypanosoma cruzi) [%] | Percent Effect [5] [%] | Percent Effect [6] [%] | Percent Effect (Homo sapiens) [%] | Percent Effect [7] [%] | Percent Effect [8] [%] | Percent Effect [9] [%]
1 | O=C1O[C@@H]2CN(Cc3ccccc3)C[C@@H]2N1CCCN1CCOCC1 | -6.39 | 2.67 | -0.894 | 2 | -3.8 | -0.521 | 15.2 | 20 | 4.92 | 11.1 | -5.71
2 | Cc1c(Br)cccc1C(=O)NC(C)CN1CCCC1=O (stereo unspecified) | -3.78 | 2.74 | -2.6 | -6.12 | -2.35 | 0.909 | 7.1 | 10 | 1.07 | 5 | -5.51
3 | Cc1noc(C)c1CCC(=O)NC(C)c1nnc2n1CCC2 (stereo unspecified) | -2.15 | 16.2 | 5.84 | 17.7 | 6.35 | 5.71 | 5.24 | 3.14 | 2.15 | 13.6 | -4.65
4 | C1CCCN(c2nc(C3CC3)ns2)CC1 | -7.97 | -5.48 | -19.9 | 6.34 | -4.31 | -2.27 | 12.2 | 30.1 | -4.3 | -10 | -3.08
5 | CC(=O)N1CCN(C(=O)c2cc(-n3cnnn3)ccc2Cl)CC1 | -7.31 | 2.63 | -6.84 | 0.287 | -2.63 | -4.73 | 6.04 | 9.34 | -2.13 | -2.6 | 0.334
6 | CC(C)N(C)C(=O)C1=NOC2(CCN(C(=O)c3ccncc3)C2)C1 (stereo unspecified) | -3.37 | 2.74 | -0.462 | -1.1 | -1.79 | -5.19 | 12.6 | 1.3 | 1.04 | 6.17 | -0.614
7 | Cc1nnc(CN2CCCC(c3cc(C(N)=O)[nH]n3)C2)o1 (stereo unspecified) | -3.02 | -5.41 | 0.969 | 11.5 | -1.23 | 0 | -2.34 | 2.07 | -1.48 | -1.24 | 1.61
8 | Cc1cc(C2CCCN2C(=O)c2cc3c(s2)CCC3)on1 (stereo unspecified) | -6.23 | 5.26 | 2.83 | 3.1 | 6.58 | -1.92 | 14.4 | -0.279 | 0.49 | 4.88 | -7.02
9 | O=C(Cc1ccccc1F)N1CCN(C(=O)c2cccc(F)c2)CC1 | 0.735 | 7.89 | -4.8 | -9.01 | -7.69 | 3.55 | 18.9 | 13.3 | 0 | -59.7 | 27.2
10 | Cn1cc(CN2CC[C@H]3OCC[C@@H](C(=O)N4CCCCO4)[C@@H]3C2)cn1 | -3.19 | 9.33 | -0.147 | 1.18 | -0.982 | -6.51 | 11.3 | 6.18 | 2.12 | 7.69 | -4.05
11 | CC(C)NC(=O)c1nnn(-c2cccc(C(F)(F)F)c2)c1N | -2.18 | -4.17 | -2.65 | -0.424 | 6.51 | -4.86 | 4.04 | 11.5 | 0 | 0 | -1.24
